# Test results reported in paper PMC12529666, “Dysregulation of AGO2-miRNA dynamics underlies the AGO2-associated Lessel–Kreienkamp syndrome”.
# B1: GCGCCTTG (ssRNA)
# RNA 1: GAGUUCUACAGUCCGACGAUCCCAACGCGCCUUGCACCUGGAAUUCUCGGGUGCCAA
# RNA 2: UGGAGUGUGACAAUGGUGUUUG
# DNA 1: GATCGTCGGACTGTAGAACTC
# DNA 2: TTGGCACCCGAGAATTCCA
# modifications: constant regions annealed to DNA blockers; guide miR-122 5' phosphate
# B2: GCGCTCTG (ssRNA)
# RNA 1: GAGUUCUACAGUCCGACGAUCCCAACGCGCUCUGCACCUGGAAUUCUCGGGUGCCAA
# RNA 2: UGGAGUGUGACAAUGGUGUUUG
# DNA 1: GATCGTCGGACTGTAGAACTC
# DNA 2: TTGGCACCCGAGAATTCCA
# modifications: constant regions annealed to DNA blockers; guide miR-122 5' phosphate
# B3: ATGCTCTA (ssRNA)
# RNA 1: GAGUUCUACAGUCCGACGAUCCCAACAUGCUCUACACCUGGAAUUCUCGGGUGCCAA
# RNA 2: UGGAGUGUGACAAUGGUGUUUG
# DNA 1: GATCGTCGGACTGTAGAACTC
# DNA 2: TTGGCACCCGAGAATTCCA
# modifications: constant regions annealed to DNA blockers; guide miR-122 5' phosphate
# B4: GTACTTTG (ssRNA)
# RNA 1: GAGUUCUACAGUCCGACGAUCCCAACGUACUUUGCACCUGGAAUUCUCGGGUGCCAA
# RNA 2: UGGAGUGUGACAAUGGUGUUUG
# DNA 1: GATCGTCGGACTGTAGAACTC
# DNA 2: TTGGCACCCGAGAATTCCA
# modifications: constant regions annealed to DNA blockers; guide miR-122 5' phosphate
# B5: GTACCTCG (ssRNA)
# RNA 1: GAGUUCUACAGUCCGACGAUCCCAACGUACCUCGCACCUGGAAUUCUCGGGUGCCAA
# RNA 2: UGGAGUGUGACAAUGGUGUUUG
# DNA 1: GATCGTCGGACTGTAGAACTC
# DNA 2: TTGGCACCCGAGAATTCCA
# modifications: constant regions annealed to DNA blockers; guide miR-122 5' phosphate
# B6: GCGTCCTG (ssRNA)
# RNA 1: GAGUUCUACAGUCCGACGAUCCCAACGCGUCCUGCACCUGGAAUUCUCGGGUGCCAA
# RNA 2: UGGAGUGUGACAAUGGUGUUUG
# DNA 1: GATCGTCGGACTGTAGAACTC
# DNA 2: TTGGCACCCGAGAATTCCA
# modifications: constant regions annealed to DNA blockers; guide miR-122 5' phosphate
# B7: GTGCCCCG (ssRNA)
# RNA 1: GAGUUCUACAGUCCGACGAUCCCAACGUGCCCCGCACCUGGAAUUCUCGGGUGCCAA
# RNA 2: UGGAGUGUGACAAUGGUGUUUG
# DNA 1: GATCGTCGGACTGTAGAACTC
# DNA 2: TTGGCACCCGAGAATTCCA
# modifications: constant regions annealed to DNA blockers; guide miR-122 5' phosphate
# B8: GTATTCTG (ssRNA)
# RNA 1: GAGUUCUACAGUCCGACGAUCCCAACGUAUUCUGCACCUGGAAUUCUCGGGUGCCAA
# RNA 2: UGGAGUGUGACAAUGGUGUUUG
# DNA 1: GATCGTCGGACTGTAGAACTC
# DNA 2: TTGGCACCCGAGAATTCCA
# modifications: constant regions annealed to DNA blockers; guide miR-122 5' phosphate
# B9: GTGCTTTA (ssRNA)
# RNA 1: GAGUUCUACAGUCCGACGAUCCCAACGUGCUUUACACCUGGAAUUCUCGGGUGCCAA
# RNA 2: UGGAGUGUGACAAUGGUGUUUG
# DNA 1: GATCGTCGGACTGTAGAACTC
# DNA 2: TTGGCACCCGAGAATTCCA
# modifications: constant regions annealed to DNA blockers; guide miR-122 5' phosphate
# B10: GCGTCCCG (ssRNA)
# RNA 1: GAGUUCUACAGUCCGACGAUCCCAACGCGUCCCGCACCUGGAAUUCUCGGGUGCCAA
# RNA 2: UGGAGUGUGACAAUGGUGUUUG
# DNA 1: GATCGTCGGACTGTAGAACTC
# DNA 2: TTGGCACCCGAGAATTCCA
# modifications: constant regions annealed to DNA blockers; guide miR-122 5' phosphate
# B11: ACACCTCG (ssRNA)
# RNA 1: GAGUUCUACAGUCCGACGAUCCCAACACACCUCGCACCUGGAAUUCUCGGGUGCCAA
# RNA 2: UGGAGUGUGACAAUGGUGUUUG
# DNA 1: GATCGTCGGACTGTAGAACTC
# DNA 2: TTGGCACCCGAGAATTCCA
# modifications: constant regions annealed to DNA blockers; guide miR-122 5' phosphate
# B12: GTGCCTCG (ssRNA)
# RNA 1: GAGUUCUACAGUCCGACGAUCCCAACGUGCCUCGCACCUGGAAUUCUCGGGUGCCAA
# RNA 2: UGGAGUGUGACAAUGGUGUUUG
# DNA 1: GATCGTCGGACTGTAGAACTC
# DNA 2: TTGGCACCCGAGAATTCCA
# modifications: constant regions annealed to DNA blockers; guide miR-122 5' phosphate
# Target: AGO2 L192P (Homo sapiens, UniProt Q9UKV8 1-859, L192P;S387D;S824A;S828D;S831D;S834A)
# Sequence (Q9UKV8 whole entry L192P/S387D/S824A/S828D/S831D/S834A): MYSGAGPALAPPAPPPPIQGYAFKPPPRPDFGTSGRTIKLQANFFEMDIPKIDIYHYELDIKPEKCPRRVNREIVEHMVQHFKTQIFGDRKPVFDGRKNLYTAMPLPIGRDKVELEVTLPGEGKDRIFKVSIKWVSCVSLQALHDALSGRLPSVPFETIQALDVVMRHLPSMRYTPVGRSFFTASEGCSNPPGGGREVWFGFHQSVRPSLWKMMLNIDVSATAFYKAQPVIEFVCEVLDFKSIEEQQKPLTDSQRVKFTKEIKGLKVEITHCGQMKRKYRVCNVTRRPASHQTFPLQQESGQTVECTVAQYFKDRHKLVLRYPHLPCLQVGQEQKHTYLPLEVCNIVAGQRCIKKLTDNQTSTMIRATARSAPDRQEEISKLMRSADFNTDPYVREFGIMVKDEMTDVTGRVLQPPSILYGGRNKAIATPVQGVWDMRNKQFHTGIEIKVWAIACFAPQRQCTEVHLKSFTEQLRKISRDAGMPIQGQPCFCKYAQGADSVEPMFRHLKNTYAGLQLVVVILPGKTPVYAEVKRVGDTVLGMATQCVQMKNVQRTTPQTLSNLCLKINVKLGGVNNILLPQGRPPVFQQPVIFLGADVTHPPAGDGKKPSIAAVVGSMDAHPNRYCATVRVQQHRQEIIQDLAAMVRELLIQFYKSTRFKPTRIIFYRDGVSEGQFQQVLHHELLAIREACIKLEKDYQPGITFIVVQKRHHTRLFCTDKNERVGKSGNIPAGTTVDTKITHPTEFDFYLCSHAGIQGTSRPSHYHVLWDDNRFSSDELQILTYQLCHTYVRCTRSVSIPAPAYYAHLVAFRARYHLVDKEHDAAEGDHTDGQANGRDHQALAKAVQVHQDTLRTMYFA
# Assay: RNA Bind-n-Seq (nitrocellulose filter binding and sequencing); miR-122 guide loaded in AGO2; 60 min incubation; 30 mM Tris pH 8.0, 100 mM potassium acetate, 2 mM magnesium acetate, 0.5 mM TCEP, 0.005% NP-40, 0.01 mg/ml yeast tRNA; 3 nM AGO2-miR-122, 100 nM RNA library; 60; high values mean tight binding
# Conditions: protein: recombinant; tags: His6 (N-terminal, pFastBac HTA)
# In short: (§1)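 His-tagged AGO2 was expressed in Sf9 insect cells by baculovirus, loaded with a synthetic guide RNA, and purified by Ni-NTA and a biotinylated capture oligo. Bound RNA was extracted, reverse-transcribed, barcode-amplified and Illumina-sequenced. Fold enrichment is each sequence's read fraction divided by its input-library read fraction.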
row,Binder,binding signal
1,B1,0.365 fold enrichment over input
2,B2,0.371 fold enrichment over input
3,B3,0.443 fold enrichment over input
4,B4,0.365 fold enrichment over input
5,B5,0.347 fold enrichment over input
6,B6,0.38 fold enrichment over input
7,B7,0.406 fold enrichment over input
8,B8,0.39 fold enrichment over input
9,B9,0.489 fold enrichment over input
10,B10,0.366 fold enrichment over input
11,B11,0.412 fold enrichment over input
12,B12,0.431 fold enrichment over input

# Target: AGO2 A367P (Homo sapiens, UniProt Q9UKV8 1-859, A367P;S387D;S824A;S828D;S831D;S834A)
# Sequence (Q9UKV8 whole entry A367P/S387D/S824A/S828D/S831D/S834A): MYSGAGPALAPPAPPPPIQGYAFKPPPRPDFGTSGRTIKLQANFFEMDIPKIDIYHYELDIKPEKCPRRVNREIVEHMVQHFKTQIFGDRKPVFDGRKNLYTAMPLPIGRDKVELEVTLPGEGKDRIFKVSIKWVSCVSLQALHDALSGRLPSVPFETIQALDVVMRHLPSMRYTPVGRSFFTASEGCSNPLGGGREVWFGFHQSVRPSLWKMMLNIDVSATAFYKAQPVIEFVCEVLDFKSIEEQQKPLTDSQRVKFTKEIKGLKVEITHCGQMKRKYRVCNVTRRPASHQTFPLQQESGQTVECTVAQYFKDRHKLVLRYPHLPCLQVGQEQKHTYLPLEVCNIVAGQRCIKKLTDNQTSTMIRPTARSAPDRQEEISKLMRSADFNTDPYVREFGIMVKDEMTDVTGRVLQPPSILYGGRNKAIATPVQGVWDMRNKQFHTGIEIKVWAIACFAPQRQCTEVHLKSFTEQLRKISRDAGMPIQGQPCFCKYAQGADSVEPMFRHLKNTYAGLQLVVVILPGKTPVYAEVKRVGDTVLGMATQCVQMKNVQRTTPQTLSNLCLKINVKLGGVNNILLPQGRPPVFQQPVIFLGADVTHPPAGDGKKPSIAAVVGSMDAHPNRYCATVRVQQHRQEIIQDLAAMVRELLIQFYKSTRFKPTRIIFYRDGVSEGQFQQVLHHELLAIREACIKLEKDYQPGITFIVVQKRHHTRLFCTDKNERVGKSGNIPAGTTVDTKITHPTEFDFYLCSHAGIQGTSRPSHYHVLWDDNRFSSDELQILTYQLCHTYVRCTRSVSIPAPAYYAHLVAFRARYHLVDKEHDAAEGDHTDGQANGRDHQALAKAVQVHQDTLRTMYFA
# Assay: as above
# Conditions: protein: recombinant; tags: His6 (N-terminal, pFastBac HTA)
# In short: as §1
row,Binder,binding signal
1,B1,0.15 fold enrichment over input
2,B2,0.163 fold enrichment over input
3,B3,0.171 fold enrichment over input
4,B4,0.121 fold enrichment over input
5,B5,0.125 fold enrichment over input
6,B6,0.156 fold enrichment over input
7,B7,0.159 fold enrichment over input
8,B8,0.139 fold enrichment over input
9,B9,0.185 fold enrichment over input
10,B10,0.15 fold enrichment over input
11,B11,0.179 fold enrichment over input
12,B12,0.162 fold enrichment over input

# Target: AGO2 T357M (Homo sapiens, UniProt Q9UKV8 1-859, T357M;S387D;S824A;S828D;S831D;S834A)
# Sequence (Q9UKV8 whole entry T357M/S387D/S824A/S828D/S831D/S834A): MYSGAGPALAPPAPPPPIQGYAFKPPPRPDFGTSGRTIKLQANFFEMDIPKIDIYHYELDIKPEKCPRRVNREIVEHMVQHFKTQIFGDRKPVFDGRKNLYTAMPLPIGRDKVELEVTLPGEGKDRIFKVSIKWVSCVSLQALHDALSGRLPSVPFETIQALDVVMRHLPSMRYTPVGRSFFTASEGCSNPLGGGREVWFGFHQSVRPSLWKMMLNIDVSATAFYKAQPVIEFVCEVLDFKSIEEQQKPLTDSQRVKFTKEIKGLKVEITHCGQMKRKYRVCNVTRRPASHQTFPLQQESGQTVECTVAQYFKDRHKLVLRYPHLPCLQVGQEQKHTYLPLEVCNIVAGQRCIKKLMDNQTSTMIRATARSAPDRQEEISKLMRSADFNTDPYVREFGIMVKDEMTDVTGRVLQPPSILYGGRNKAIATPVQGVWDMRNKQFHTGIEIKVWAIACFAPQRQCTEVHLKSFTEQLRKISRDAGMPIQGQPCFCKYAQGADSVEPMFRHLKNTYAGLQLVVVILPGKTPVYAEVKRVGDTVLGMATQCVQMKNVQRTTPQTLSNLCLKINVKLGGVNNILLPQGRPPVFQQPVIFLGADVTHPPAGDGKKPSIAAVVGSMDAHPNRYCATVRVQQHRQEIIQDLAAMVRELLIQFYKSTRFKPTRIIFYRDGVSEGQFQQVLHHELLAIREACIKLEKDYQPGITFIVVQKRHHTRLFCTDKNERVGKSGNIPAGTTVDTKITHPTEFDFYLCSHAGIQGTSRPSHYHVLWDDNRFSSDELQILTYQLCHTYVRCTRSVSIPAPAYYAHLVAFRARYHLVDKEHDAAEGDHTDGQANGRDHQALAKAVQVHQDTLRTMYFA
# Assay: as above
# Conditions: protein: recombinant; tags: His6 (N-terminal, pFastBac HTA)
# In short: as §1
row,Binder,binding signal
1,B1,0.532 fold enrichment over input
2,B2,0.565 fold enrichment over input
3,B3,0.526 fold enrichment over input
4,B4,0.46 fold enrichment over input
5,B5,0.419 fold enrichment over input
6,B6,0.56 fold enrichment over input
7,B7,0.568 fold enrichment over input
8,B8,0.506 fold enrichment over input
9,B9,0.644 fold enrichment over input
10,B10,0.539 fold enrichment over input
11,B11,0.471 fold enrichment over input
12,B12,0.57 fold enrichment over input

# Target: AGO2 F182del (Homo sapiens, UniProt Q9UKV8 1-859, S387D;S824A;S828D;S831D;S834A;del182-182)
# Sequence (Q9UKV8 other isoform, or with tags, fused parts or gaps S387D;S824A;S828D;S831D;S834A;del182-182): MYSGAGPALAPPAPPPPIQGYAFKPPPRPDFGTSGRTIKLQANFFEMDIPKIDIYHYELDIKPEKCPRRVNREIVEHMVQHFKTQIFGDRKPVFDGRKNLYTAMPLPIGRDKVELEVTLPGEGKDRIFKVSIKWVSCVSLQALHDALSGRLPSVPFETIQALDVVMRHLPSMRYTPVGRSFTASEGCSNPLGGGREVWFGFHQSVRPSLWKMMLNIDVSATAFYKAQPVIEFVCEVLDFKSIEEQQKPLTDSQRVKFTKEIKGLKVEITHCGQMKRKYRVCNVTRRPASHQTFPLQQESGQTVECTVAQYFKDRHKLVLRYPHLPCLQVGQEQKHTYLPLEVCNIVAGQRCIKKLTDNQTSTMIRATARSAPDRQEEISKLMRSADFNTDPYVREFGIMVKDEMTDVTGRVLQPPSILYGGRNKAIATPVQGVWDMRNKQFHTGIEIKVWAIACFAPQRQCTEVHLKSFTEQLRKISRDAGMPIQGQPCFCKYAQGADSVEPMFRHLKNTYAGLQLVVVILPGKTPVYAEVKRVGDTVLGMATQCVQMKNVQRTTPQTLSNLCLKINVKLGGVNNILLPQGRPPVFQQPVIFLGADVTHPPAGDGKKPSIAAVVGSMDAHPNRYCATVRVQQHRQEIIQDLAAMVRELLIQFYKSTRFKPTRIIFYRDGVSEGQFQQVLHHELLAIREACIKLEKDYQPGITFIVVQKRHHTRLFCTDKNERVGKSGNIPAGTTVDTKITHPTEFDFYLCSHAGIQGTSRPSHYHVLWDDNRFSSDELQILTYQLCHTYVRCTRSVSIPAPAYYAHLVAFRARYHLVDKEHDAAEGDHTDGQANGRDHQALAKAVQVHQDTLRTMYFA
# Assay: as above
# Conditions: protein: recombinant; tags: His6 (N-terminal, pFastBac HTA)
# In short: as §1
row,Binder,binding signal
1,B11,0.256 fold enrichment over input
